# Measurements taken from PubChem BioAssay AID1645875 (National Center for Advancing Translational Sciences (NCATS), 2021).
# Results filed as inconclusive are left out. Active and inactive are the calls of the source. Calls come from the whole dose curve; as a rule, active = well fitted inhibition curve with a large enough effect; inconclusive = small, poorly fitted or top-dose-only effect; inactive = no such curve, though single readings can be large or run the other way.
# Target: N-terminal Xaa-Pro-Lys N-methyltransferase 1 (Homo sapiens) (UniProt Q9BV86)
# Sequence (Q9BV86 whole entry, looked up): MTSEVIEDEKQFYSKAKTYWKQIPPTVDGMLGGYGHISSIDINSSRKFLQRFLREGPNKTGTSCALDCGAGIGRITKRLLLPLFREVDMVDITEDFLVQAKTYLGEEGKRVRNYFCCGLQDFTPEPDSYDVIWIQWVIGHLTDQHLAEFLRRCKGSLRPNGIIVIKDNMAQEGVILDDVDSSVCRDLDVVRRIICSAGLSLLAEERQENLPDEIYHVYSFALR
# Assay: Orthogonal qHTS for Inhibitors of N-terminal methyltransferase 1 (NTMT1): ThioGlo Assay
# Conditions: NTMT1 SAHH-coupled ThioGlo fluorescence, 30 min; series mostly up to 84.5 µM
# Summary of the method: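 ThioGlo3 (15 uM) detects the thiol product formed by SAHH (10 uM) from SAM (100 uM) turnover by 125 nM NTMT1 (all final), with compounds in concentration series. Readings at ex 340/em 450 nm at start and after 30 min at room temperature; data background-normalized.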
row,SMILES,Potency
1,COc1cc2nc(N(C)C)nc(NC3CCN(C)CC3)c2cc1OC,inactive
2,O=C(/C=C/c1ccc(O)c(O)c1)OCCc1ccccc1,17.3 µM (active)
3,COc1cc2nc(N3CCOCC3)nc(NC(C)C)c2cc1OC,inactive
4,Cc1cc(C)nc(NC(=S)N2CCN(c3cccc(S(C)(=O)=O)c3)CC2)c1,12.3 µM (active)
5,Cc1cc(O)c2c(c1)C(=O)c1cc(O)cc(O)c1C2=O,27.4 µM (active)
6,COc1cc2c(NC3CCN(CC4CCCCC4)CC3)nc(N3CCCN(C(C)C)CC3)nc2cc1OCCCN1CCCCC1,12.3 µM (active)
7,Cc1cc(N2CCOCC2)cc2[nH]c(-c3c(NC[C@@H](O)c4cccc(Cl)c4)cc[nH]c3=O)nc12,13.9 µM (active)
8,CCOc1ccccc1N1CC(c2nc3ccccc3n2CCCCOc2cc(C)ccc2C)CC1=O (centres undefined),inactive
9,Cc1cccc(NC(=O)c2c(NC(=O)c3ccccc3)sc3c2CCCC3)c1,inactive
10,O=C(O)c1ccnc2cc(-c3nc4ccccc4n3CCN3CCCCC3)sc12,55.5 µM (active)
11,COc1cc2c(NC3CCN(C4CCCCC4)CC3)nc(N3CCCCC3)nc2cc1OCCOCCN(C)C,43.5 µM (active)
12,COc1cc(N2CCC(N3CCN(C)CC3)CC2)ccc1Nc1ncc(Cl)c(-c2c[nH]c3ccccc23)n1,17.5 µM (active)
13,CCN1CCCN(c2nc(NC3CCN(C(C)C)CC3)c3cc(OC)c(OCCCN4CCCCC4)cc3n2)CC1,38.8 µM (active)
14,NCCOc1cc(C(=O)Nc2cc(OCCN)c3ccccc3n2)nc(C(=O)Nc2cc(OCCN)c3ccccc3n2)c1,19.4 µM (active)
15,COc1ccc(-c2nnc3n2N=C(c2c(OC)cccc2OC)CS3)cc1OC,inactive
16,COc1ccc(C2=Nn3c(nnc3-c3ccccc3Cl)SC2)cc1OC1CCCC1,inactive
17,COc1ccc(C2CC(=O)N3CN(C4CCCCC4)CSC3=C2C#N)cc1 (centres undefined),6.89 µM (active)
18,N.N.N.N.N.N.N.N.N.N.N.N.N.N.O.O.[Ru+4].[Ru+5].[Ru+5],34.5 µM (active)
19,COc1cc(N2CCN(C(C)=O)CC2)ccc1Nc1ncc(Cl)c(Nc2ccc(N3CCN(C(C)=O)CC3)cc2OC)n1,22.1 µM (active)
